The full list was thinned out, with hits kept by preference.
Pf Dd2 inh: inhibitors of Plasmodium falciparum Dd2 growth; Potency, µM (highest dose often 28.9 µM), for inactives: at the top dose activity, negative = inhibition, usual class: inhibitors; 120,000 tested, 4.3% active; P. falciparum Dd2 growth, SYBR Green, 72 h; active = well fitted inhibition curve with a large enough effect;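 also: plate controls were DMSO vehicle for no effect and reference drug for full effect; nearly all actives have a fitted effect of over 65% in size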
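Infected erythrocytes (Dd2, 0.3% parasitemia, 2.5% hematocrit final) are added to compound in RPMI-1640/Albumax II medium, grown 72 h at 37C in low oxygen, then lysed with saponin/Triton-X containing SYBR Green and read by fluorescence.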
Starred values were filed as active, the others as inactive; ! = not confirmed by another sample; [ ] = another dose, or the depositor's remark. Potency is read from the fitted curve at half-maximal effect.

CCCNC(=O)c1cc2sc(C)c(CN3CCCCC3)c2[nH]1 was read as Pf Dd2 inh -24%.
CC(C)C[C@@H]1N[C@H](C(=O)O)Cc2cn(Cc3ccncc3)c3cccc1c23 was read as Pf Dd2 inh -5%.
`CC1(C)CN(C(=O)c2ncc(F)cc2F)CCC1(O)CN1CCOCC1` (configuration not stated) gave Pf Dd2 inh 11%.
For CC1(c2ccccc2)N(Cc2ccccc2C#N)C(=O)OC12CCN(C(=O)Cc1ccccn1)CC2 (configuration not stated) the results were Pf Dd2 inh inactive.
Screening O=C(CCn1ccn2nc3c(c2c1=O)CCCC3)Nc1ccc(F)cc1 returned Pf Dd2 inh inactive.
COc1cccc(C(=O)NC2CCN(C(=O)c3cc4c(=O)[nH]c(C)cn4n3)CC2)c1 was read as Pf Dd2 inh inactive.
`COCc1nnc(NC(=O)C2c3ccccc3C(=O)N(CC(C)C)C23CCCC3)s1` (configuration not stated) gave Pf Dd2 inh 5.6µM*.
For CCN(CC)Cc1cnc2c(C(=O)N(C)CCc3ccccn3)cnn2c1 the results were Pf Dd2 inh -7%.
CC1(C(=O)N2CCC(c3ccccc3)CC2)CCc2cnc(Nc3ccncc3)nc21 (configuration not stated) was read as Pf Dd2 inh 10µM*.
CCOC(=O)c1ccc(N2C(=O)c3n[nH]c(-c4ccco4)c3C2c2ccc(O)c(OCC)c2)cc1 (configuration not stated) was read as Pf Dd2 inh inactive.
Screening O=C(O)CC1C(=O)NCCN1C1CCCC1 (configuration not stated) returned Pf Dd2 inh -3%.
`COc1ccc(S(=O)(=O)NCC2CCCN(Cc3ccc(-c4ccco4)cc3)C2)cc1` (configuration not stated) gave Pf Dd2 inh -14%.
`CC1=C[C@@H](CNC(=O)c2ccccc2)[C@H](C(C)C)C[C@H]1CC(=O)N1CCCC1` gave Pf Dd2 inh 11µM*.
Screening c1cncc(CN2CC[C@H](c3nc4ccccc4[nH]3)C2)c1 returned Pf Dd2 inh -21%[44.1 µM].
`COc1ncccc1-c1cc(C(=O)NCc2c(C)cc(C)[nH]c2=O)c2c(c1)N(C(C)C)CCO2` gave Pf Dd2 inh -2%.
`CC[C@H]1CN(C(=O)Nc2cccc(C(F)(F)F)c2)CC[C@H]1CC(=O)NCCN1CCCCC1` gave Pf Dd2 inh -6%.
COc1ccc(C(=O)Nc2ccc([C@H]3OCC(=O)N(Cc4cccnc4)[C@@H]3CO)cc2)cc1 was read as Pf Dd2 inh inactive.
CCOc1ccc(NC(=O)CN2CCN(Cc3ccccc3)S2(=O)=O)cc1 was read as Pf Dd2 inh 5.6µM*.
CCOC(=O)c1c(NC(=O)COc2cccc(C)c2C)sc2c1CCCCC2 was read as Pf Dd2 inh 69%.
`Cc1nc(CN2CCN(Cc3cc4n(n3)CCNC4)CC2)cs1` gave Pf Dd2 inh 14%.
Screening CCCC1=Nc2cc(C(=O)NC(C)c3ccccc3)ccc2Sc2ccc(C)cc21 (configuration not stated) returned Pf Dd2 inh -14%.
Screening Cn1ncc2c(C(=O)NC3CC3)cc(-c3cccc(C(F)(F)F)c3)nc21 returned Pf Dd2 inh -22%.
Screening Cc1ccc(CN2COc3ccc4c(-c5ccccc5)cc(=O)oc4c3C2)cc1 returned Pf Dd2 inh 0.71µM*.
O=C(NC1CCCC1)c1ccc2c(c1)N(Cc1ccccc1Cl)C(=O)c1ccccc1S2 was read as Pf Dd2 inh -9%.
Screening COc1ccc(NC(=O)c2ccc3c(c2)CCN3S(=O)(=O)c2ccc(C)cc2)cc1Cl returned Pf Dd2 inh 8.9µM*.
`COc1ccccc1CN1CCC2(CC1)OC(=O)N(Cc1csc(C)n1)C2(C)c1ccccc1` (configuration not stated) gave Pf Dd2 inh inactive.
For CN1C[C@H](N(C)C)CCC[C@@H](C(=O)NCc2cc(F)cc(F)c2)CC1=O the results were Pf Dd2 inh -11%[44.1 µM].
`O=C(Cn1c(=O)oc2ccccc21)N1CCc2nn(CC3CC3)c(=O)n2CC1` gave Pf Dd2 inh 47%.
For CCOc1ccc(C(=O)Nc2ccc(-c3nnc4n3CCCCC4)cc2)cc1OCC the results were Pf Dd2 inh -18%.
Screening COC(=O)c1ccc2c(c1)N(CC(=O)Nc1ccc(OC)c(Cl)c1)C(=O)c1ccccc1S2 returned Pf Dd2 inh inactive.
Screening O=c1[nH]c(C2CCCN(Cc3ccc(-c4ccccc4)cc3)C2)nc2ccc(F)cc12 (configuration not stated) returned Pf Dd2 inh 8.9µM*!.
Screening Cn1cccc1CN1CCC2(CC1)C(=NC1CCCCC1)NC(=O)N2c1cccnc1 returned Pf Dd2 inh 54%.
CC(=O)Nc1cccc(C(=O)NCCn2ccn3nc(-c4ccc(F)cc4)cc3c2=O)c1 was read as Pf Dd2 inh -1%.
For CCOCC1(C)COc2ccc(C(=O)Nc3ccccc3)cc2N1 (configuration not stated) the results were Pf Dd2 inh inactive.

Assay outcomes: PubChem BioAssay, National Center for Advancing Translational Sciences (NCATS)
